# Measured values reported in PubChem BioAssay.
# Activity calls are given as the source filed them. Unless noted, the rule behind the calls is not given here.
# Tests used:
# [1] = system: XIP peptide (Xip251-270) binding; test: XIP fragment 251-270 binding compounds – biochemical, small-molecule microarray, fluorescence 635/667 nm, 0.1 µg/mL protein, primary screen (AID 1182); details: fluorescent protein binding, 635 nm, higher = more signal, called active from +8 up or from −8 down
# XIP peptide (Xip251-270) = test: compounds binding XIP fragment 251-270 – biochemical, small-molecule microarray, fluorescence 635/667 nm, 0.5 µg/mL protein, primary screen (AID 1183); details: fluorescence 635 nm, higher = more signal
# [2] = blood-stage malaria parasite viability loss – strain 3D7, DAPI fluorescence, 100 nL, primary screen (AID 1184);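 note: parasites grown inside human red blood cells in medium with human serum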; details: P. falciparum 3D7 growth, 3 d, higher = more signal
# [3] = molecular target: Homeobox protein Hox-A13 (Mus musculus) (UniProt Q62424); test: disruptors of Hoxa13 oligonucleotide interaction – biochemical, fluorescence polarization, labeled oligonucleotide, primary screen (AID 1185); details: Hoxa13:DNA binding, 15 min, higher = more signal, called active from +8 up or from −8 down
# Sequence of Homeobox protein Hox-A13 (Mus musculus) (Q62424 whole entry, looked up): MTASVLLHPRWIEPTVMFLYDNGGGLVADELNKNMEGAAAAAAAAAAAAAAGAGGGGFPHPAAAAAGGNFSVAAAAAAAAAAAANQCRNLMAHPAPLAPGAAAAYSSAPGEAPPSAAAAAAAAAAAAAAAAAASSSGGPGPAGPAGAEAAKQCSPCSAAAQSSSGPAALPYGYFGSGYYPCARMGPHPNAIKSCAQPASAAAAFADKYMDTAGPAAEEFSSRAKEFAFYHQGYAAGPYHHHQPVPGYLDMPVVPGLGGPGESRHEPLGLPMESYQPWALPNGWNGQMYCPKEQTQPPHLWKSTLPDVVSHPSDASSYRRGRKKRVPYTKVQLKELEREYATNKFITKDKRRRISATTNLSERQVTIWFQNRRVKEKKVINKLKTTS
# [4] = blockers of DNA damage checkpoint Chk1 activation – imaging, HeLa, hydroxyurea, phospho-Chk1 antibody, percent positive cells, primary screen (AID 1186); details: hydroxyurea-induced phospho-Chk1 immunofluorescence imaging, higher = more signal
# [5] = blockers of DNA damage checkpoint Chk1 activation – imaging, HeLa, hydroxyurea, phospho-Chk1 nuclear intensity, primary screen (AID 1187); details: hydroxyurea-induced phospho-Chk1 immunofluorescence imaging, higher = more signal
Structure (SMILES),composite z-score [1],composite z-score (XIP peptide (Xip251-270)),z-score [2],z-score [3],z-score [4],z-score [5]
CCOC(=O)C[C@H]1[C@H](OC(=O)c2ccccc2-c2ccccc2)[C@@H](NC(=O)c2ccccc2)c2cc(OCCCO)ccc2N1C(=O)c1ccccc1,-0.101 (inactive),-0.127,-1.39,-4.85 (inactive),0.972 (inactive),0.528 (inactive)
COc1ccc(C(=O)Nc2cccc(CN3C(=O)[C@]4(O[C@H](CCn5cc([C@H](O)c6ccccc6)nn5)[C@@H]([Si](C)(C)c5ccc(OC)cc5)[C@@H]4C)c4ccccc43)c2)cc1,0.0632 (inactive),0.497,-2.76,2 (inactive),-0.161 (inactive),-0.0692 (inactive)
COCC(=C=CC[C@H](O)c1cccc(OCCO)c1)C[C@H](O)COCc1ccccc1,0.196 (inactive),-0.524,-1.88,-3.95 (inactive),-0.0978 (inactive),0.443 (inactive)
C=CCC(OC(C)=O)[C@@H]1[C@@H](N(Cc2ccc(-c3cccc(C(F)(F)F)c3)o2)C(=O)c2ccc(C)cc2)c2cc(OCCCO)ccc2N1C(=O)Cc1ccc(OC)cc1 (stereo not given in full),-0.635 (inactive),-0.0047,-0.549,-0.791 (inactive),-0.159 (inactive),0.0947 (inactive)
COCCCNC(=O)[C@@]1(Sc2ccc(C)cc2)CC(=O)N(C(C)C)[C@@H]1c1ccc(CO)cc1I,0.287 (inactive),0.609,-1.63,-4.13 (inactive),0.121 (inactive),0.579 (inactive)
COc1cc2c(cc1O)C(c1ccc(CN3CCCC3)cc1)N(C)CC2 (stereo not given),-0.389 (inactive),-0.819,-1.58,-2.85 (inactive),0.227 (inactive),0.129 (inactive)
CC(C)[Si]1(C(C)C)OCc2cc(-c3ccc(-c4ccc(Cl)c(Cl)c4)o3)nc(CCc3ccccc3)c21,-0.218 (inactive),-0.355,-0.946,0.0584 (inactive),-0.691 (inactive),-0.229 (inactive)
C=C[C@@H](C)[C@@H](OC(=O)Nc1ccc(SC)cc1)c1ccc(OCCO)cc1,-0.0412 (inactive),0.663,-0.553,-5.52 (inactive),0.129 (inactive),0.387 (inactive)
CCOC(=O)C[C@H]1[C@H](OC(=O)c2ccc(-c3ccccc3)cc2)[C@@H](NC(=O)Cc2ccc(OC)cc2)c2cc(OCCCO)ccc2N1C(=O)Cc1ccc(OC)cc1,0.0878 (inactive),-0.015,-1.18,-1.32 (inactive),-0.366 (inactive),0.0566 (inactive)
COCC1C2CC[C@H]3C(OCc4ccc(OC)cc4)OC[C@]4(C)[C@H]3C2=C(CN4C(=O)OC(C)(C)C)[C@H](C)C1COC (stereo not given in full),-0.272 (inactive),0.682,-0.821,-4.09 (inactive),-0.615 (inactive),-0.719 (inactive)
C=C(C)[C@@H]1CC=C(C(O)C2C=CC3C(=O)N(c4ccccc4)C(=O)C3N2Nc2ccc(C#N)cc2)CC1 (stereo not given in full),0.476 (inactive),0.642,0.807,1.21 (inactive),-0.169 (inactive),0.008 (inactive)
COC(=O)[C@@]1(Cc2ccccc2CN=[N+]=[N-])N=C(c2ccc(OCCCO)cc2)O[C@H]1c1ccccc1CN=[N+]=[N-],0.192 (inactive),0.723,-2.2,0.87 (inactive),-0.598 (inactive),-0.223 (inactive)
CCCCCCCCCCC(O)C1C=CC2C(=O)N(C)C(=O)C2N1Nc1cc(OC)c(OC)c(OC)c1 (stereo not given),0.275 (inactive),-0.924,-0.326,-3.83 (inactive),0.569 (inactive),-0.418 (inactive)
CC(C)C[C@@H]1NC(=O)CNC(=O)[C@@]23C(=O)N[C@@H](Cc4ccccc4)C2[C@H](C)[C@@]2(C)O[C@H]2C3/C=C/C/C=C\CNC1=O (stereo not given in full),0.408 (inactive),0.767,0.0276,-6.42 (inactive),-0.284 (inactive),0.0034 (inactive)
COCCOC(=O)N1C(=O)[C@@]2(c3cc(C#CCNC(N)=O)ccc31)[C@H](c1ccc(O)cc1)N1[C@H](c3ccccc3)[C@H](c3ccccc3)OC(=O)[C@H]1[C@@H]2C(=O)N1CCN(c2ncccn2)CC1,0.237 (inactive),0.796,-1.71,0.0468 (inactive),-0.11 (inactive),-0.184 (inactive)
O=C(O)[C@@H]1C[C@@H]2C(=O)N3CCC[C@H]3C(=O)N2[C@@H]1c1cccc(OCCO)c1,2 (inactive),0.932,-0.382,-2.19 (inactive),0.299 (inactive),-0.0384 (inactive)
CN(C)CCCCCCNC(=O)[C@@H]1C[C@@H]2C(=O)N[C@@H](CCCCN)C(=O)N2[C@@H]1c1ccc(O)cc1,0.802 (inactive),0.753,-1.02,-1.14 (inactive),0.291 (inactive),0.481 (inactive)
CCOC(=O)C[C@H]1[C@H](OC(=O)c2ccc(-c3ccccc3)cc2)[C@@H](NC(=O)CC(C)C)c2cc(OCCCO)ccc2N1C(=O)c1ccccc1,0.22 (inactive),-0.0545,-0.419,-3.33 (inactive),-0.228 (inactive),-0.0761 (inactive)
COCCCNC(=O)[C@@]1(c2ccc([N+](=O)[O-])cc2)CC(=O)N(C(C)C)[C@@H]1c1ccc(CO)cc1,-1.3 (inactive),0.64,0.382,-0.803 (inactive),0.0991 (inactive),0.621 (inactive)
CS(=O)(=O)CCOC(=O)C1=CC(CCCO)=CC(C2CC2)N(Cc2cccc(OC(F)(F)F)c2)C=C1C(=O)OCCS(C)(=O)=O (stereo not given),0.892 (inactive),-0.221,-2.11,-6.49 (inactive),-0.002 (inactive),-0.36 (inactive)
